# Screening data: PubChem, several laboratories
# HSP90 refold inh: HSP90 inhibitors, primary screen, cell lysate, luminescence. Heat shock protein HSP 90 (rabbit reticulocyte lysate; luciferase refolding). Rabbit reticulocyte lysate, luciferase refolding luminescence, 3 h. inhibition, % at 5.6 µM. hit rate 0.91% among 290,000. AID 1789, 2009;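 active means inhibition above the screen-wide mean plus 3 SD, computed separately per campaign, cut at about 16% in these data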;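 further: inhibitors lower the luminescence because luciferase stays unfolded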
# Mdm2-MdmX inh: inhibitors of human Mdm2-MdmX association, primary screen, cell-based, luminescence, split luciferase, SaOS-2, uHTS; inhibition, % at 8 µM; AID 485346, 2010; SaOS-2 split-luciferase Mdm2/MdmX complementation; hit rate 3% among 330,000; Protein Mdm4 (Homo sapiens) + E3 ubiquitin-protein ligase Mdm2 (Homo sapiens), …;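 active means inhibition of at least 50% at 8 µM in the primary screen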
# Target sequence (O15151 whole entry, looked up): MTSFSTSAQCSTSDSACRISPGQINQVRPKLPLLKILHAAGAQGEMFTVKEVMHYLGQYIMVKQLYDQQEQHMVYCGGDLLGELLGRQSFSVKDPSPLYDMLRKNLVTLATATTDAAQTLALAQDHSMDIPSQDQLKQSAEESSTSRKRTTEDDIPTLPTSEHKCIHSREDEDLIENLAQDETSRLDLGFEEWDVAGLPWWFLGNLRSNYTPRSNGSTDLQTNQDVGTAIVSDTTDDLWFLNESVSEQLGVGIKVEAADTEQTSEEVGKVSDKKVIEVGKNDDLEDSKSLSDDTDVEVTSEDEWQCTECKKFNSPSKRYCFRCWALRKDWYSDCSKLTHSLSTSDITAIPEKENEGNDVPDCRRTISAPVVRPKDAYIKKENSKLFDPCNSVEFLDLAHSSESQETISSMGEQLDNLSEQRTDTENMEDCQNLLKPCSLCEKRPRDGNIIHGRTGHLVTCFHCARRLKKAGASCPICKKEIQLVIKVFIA
# Target sequence (Q00987 whole entry, looked up): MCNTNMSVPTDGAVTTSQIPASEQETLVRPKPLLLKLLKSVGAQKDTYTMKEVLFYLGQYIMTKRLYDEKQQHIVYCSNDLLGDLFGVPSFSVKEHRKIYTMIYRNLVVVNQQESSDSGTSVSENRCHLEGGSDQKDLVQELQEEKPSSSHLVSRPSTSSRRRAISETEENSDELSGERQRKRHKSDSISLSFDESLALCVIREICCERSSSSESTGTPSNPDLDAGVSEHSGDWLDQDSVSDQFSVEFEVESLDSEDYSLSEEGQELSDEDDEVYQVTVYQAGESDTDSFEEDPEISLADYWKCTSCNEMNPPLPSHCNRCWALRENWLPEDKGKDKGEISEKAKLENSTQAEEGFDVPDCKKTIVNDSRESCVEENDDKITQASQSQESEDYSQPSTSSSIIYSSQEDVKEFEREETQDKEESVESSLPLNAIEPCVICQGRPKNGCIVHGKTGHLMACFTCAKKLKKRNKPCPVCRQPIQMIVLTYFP
# Peg3 promoter: Peg3 promoter-driven luciferase inhibitors, primary screen, cell-based, HeLa, luciferase luminescence | HeLa PEG-Prom luciferase reporter, overnight | AID 588405, 2011 | inhibition, % at 20 µM | hit rate 1.7% among 360,000;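 active means inhibition of at least 50% at 20 µM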
# CF NFkB block: inhibitors of PAF-induced NF-kB signaling, primary screen, cell-based, GFP fluorescence, uHTS; KKLEB NF-kB-GFP reporter, GFP fluorescence overnight; hit rate 0.86% among 360,000; inhibition, % at 5 µM; AID 588850, 2011;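 active means at least 50% inhibition at 5 µM, scaled per plate between neutral and stimulator controls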;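 further: PAF is a Pseudomonas aeruginosa culture filtrate used as stimulus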
# KKLEB tox: cytotoxicity in KKLEB CF airway cells, primary screen, cytotoxicity control for CF NF-kB inhibitor project, cell-based, uHTS, fluorescence assay plates; KKLEB CF airway cells viability, ATPlite luminescence, overnight; active compounds read low; cells stimulated with P. aeruginosa culture filtrate; activity change (cytotoxicity), % at 5 µM; hit rate 0.36% among 360,000; AID 602141, 2011;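 active means corrected activity change at or below -50% at 5 µM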
# LGR2 inh: inhibitors of bursicon-induced LGR2 CRE-luciferase signal, primary screen, cell-based, HEK293, CRE-luciferase reporter, bursicon stimulation | hit rate 0.35% among 380,000 | inhibition, % at 9.99 µM | AID 720647, 2013 | bursicon-stimulated, 4 h | Drosophila bursicon receptor LGR2 (rickets);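 active means drop in luminescence signal, shown as inhibition above about 50% in the replicate tests, limit read from the data, passing the limit was not always enough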;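 further: agonist challenge used bursicon conditioned medium at about half maximal strength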
# Mdm2 MdmX conf: Mdm2-MdmX complex disruptors, retested hits, confirmation, luminescence, single concentration. shares compounds with Mdm2-MdmX inh. Mdm2-MdmX binding, luminescent assay. inhibition, % at 8 µM. hit rate 55% among 10,000. AID 489028, 2010; in the data active means inhibition above about 40%
# Full FLuc ctr: full-length luciferase signal inhibition, confirmation, counter-screen for Mdm2/MdmX interaction inhibitor project, cell-based, single concentration, SaOS-2. shares compounds with Mdm2-MdmX inh. SaOS-2 full-length luciferase counterscreen, luminescence. inhibition, % at 8 µM. hit rate 77% among 6,200;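 active means mean inhibition at 8 µM reaching about 37%, which flags the compound as non-specific, limit read from the data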;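 further: p53-null SaOS-2 cells with luciferase driven by a doxycycline-inducible promoter; compound on cells about two nights before reading with doxycycline added after day one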
# Hits are given with their value; . = inactive; / = not tested or not shown. Hits are enriched below; roughly 3.6% of the tested compounds scored in any of these assays.
SMILES,HSP90 refold inh,Mdm2-MdmX inh,Peg3 promoter,CF NFkB block,KKLEB tox,LGR2 inh,Mdm2 MdmX conf,Full FLuc ctr
COc1ccc(S(=O)(=O)N(C)C[C@H]2Oc3c(NS(=O)(=O)c4ccc(Cl)cc4)cccc3C(=O)N([C@H](C)CO)C[C@H]2C)cc1,/,/,/,/,/,.,/,/
CCN1C(=O)[C@@H]2[C@@H](c3ccc(-c4ccc(Cl)c(Cl)c4)c(OC)c3)N3CCCC[C@@]3(C(=O)OC)[C@@H]2C1=O,/,52.9,.,.,.,/,.,/
CNC(=O)C[C@H]1CC[C@@H]2[C@@H](COc3ccc(NC(=O)NCc4ccccc4)cc3C(=O)N2C)O1,/,/,/,/,/,.,/,/
C[C@@H]1CN([C@H](C)CO)C(=O)c2cc(-c3cncnc3)cnc2O[C@H]1CN(C)C(=O)Cc1ccccn1,/,/,/,/,/,.,/,/
O=C(C[C@@H]1CC[C@@H]2[C@H](COC[C@H](O)CN2C(=O)Nc2cc(Cl)cc(Cl)c2)O1)NCC1CC1,/,/,/,/,/,.,/,/
C[C@H](CO)N1C[C@H](C)[C@@H](CN(C)C(=O)c2ccncc2)OCCCC[C@H](C)Oc2ccc(NC(=O)NC3CCCCC3)cc2C1=O,/,/,/,/,/,.,/,/
COc1ncc(-c2ccc3c(c2)S(=O)(=O)c2cccc(C(=O)O)c2C3=O)cn1,/,.,.,.,.,.,/,/
Cc1cc(=O)[nH]c(N/N=C/c2ccccn2)n1,.,79.9,.,.,.,.,77.5,58.9
CCNC(=O)C[C@@H]1CC[C@@H]2[C@H](COc3ccc(NC(=O)Nc4ccccc4F)cc3C(=O)N2C)O1,/,/,/,/,/,.,/,/
O=C(Nc1cc(Cl)ccc1-n1cncn1)c1ccc([N+](=O)[O-])s1,.,58,.,.,.,/,.,/
Cc1ccc(CNC(=O)CSc2nc3c(sc4ccccc43)c(=O)n2CCCN2CCCC2)cc1,.,50.8,108.8,.,.,.,47.7,42.2
Oc1cc(-c2ccncc2)cc2cccnc12,/,90.7,.,.,.,.,66.3,52.1
COc1ccc(C2c3c(ncn(CCN4CCOCC4)c3=N)Oc3ccc4ccccc4c32)cc1OC (stereo not drawn),.,63.6,77.8,.,.,.,.,58.7
COc1ccc(OC)c(NC(=O)c2cc(OC(C)=O)cc(C(=O)Nc3cc(OC)ccc3OC)c2)c1,.,56.3,.,.,.,.,.,/
C#CCOc1ccc(C2C3=C(COC3=O)Nc3cc4c(cc32)OCO4)cc1OC (stereo not drawn),.,/,.,.,.,.,/,/
C[C@@H](O)C#Cc1cnc2c(c1)C(=O)N([C@@H](C)CO)C[C@H](C)[C@H](CN(C)Cc1cccc(F)c1)O2,/,/,/,/,/,.,/,/
c1ccc(CNc2c3ccccc3nc3ccccc23)cc1,.,69.5,96.7,.,.,.,.,60.8
CCOc1cc(CNCCc2ccc(S(N)(=O)=O)cc2)cc(Cl)c1OCc1ccccc1,.,67.2,.,.,.,.,.,52.7
CCCN1[C@H](C(=O)N[C@@H](C)c2ccccc2)[C@@H](CO)[C@@H]2Cn3c(ccc(-c4ccc(F)cc4)c3=O)[C@@H]21,/,/,/,/,/,.,/,/
C[C@@H]1CCCCO[C@@H](CN(C)Cc2ccc(C(F)(F)F)cc2)[C@@H](C)CN([C@H](C)CO)C(=O)c2cc(NC(=O)CCCCCC(=O)Nc3ccccc3N)ccc2O1,/,/,/,/,/,.,/,/
COC(=O)c1cnc(Oc2ccc(NC(=O)NC(=O)c3c(OC)cccc3OC)cc2)cc1C(F)(F)F,.,76.1,.,.,.,.,57.5,80.0
CCCCCn1c2c(c(=N)c3ccccc31)CCC2,.,60,.,.,.,.,.,/
COC(CNC(=O)C1CCCN1C(=O)OCc1ccccc1)OC (stereo not drawn),.,/,.,.,.,.,/,/
Cc1ccc(S(=O)(=O)NCC(c2ccco2)S(=O)(=O)c2ccccc2)cc1 (stereo not drawn),/,.,.,.,.,.,/,/
O=C(NCC[C@H]1CC[C@H](NC(=O)c2cnccn2)[C@H](CO)O1)c1ccc2c(c1)OCO2,/,/,/,/,/,.,/,/
SMILES,HSP90 refold inh,Mdm2-MdmX inh,Peg3 promoter,CF NFkB block,KKLEB tox,LGR2 inh,Mdm2 MdmX conf,Full FLuc ctr
COc1cc(OC)cc(-c2nnc(NC(=O)CCS(=O)(=O)c3ccccc3)o2)c1,/,.,.,.,.,.,/,/
Cc1ccc(-c2nnn3c2nc(Cl)c2ccccc23)cc1,.,/,.,.,.,.,/,/
O=C(NC1c2ccccc2-c2ccccc21)N1CCOCC1,.,50.1,.,.,.,.,.,/
O=C(N/N=C/c1c(O)ccc2ccccc12)Nc1ccccc1,/,.,/,/,/,.,/,/
CC[C@H](C)Cc1cn([C@@H](CCCN=C(NC(=O)OC(C)(C)C)NC(=O)OC(C)(C)C)C(=O)NCCCCCCCCCCC(=O)N2CCN(C(=O)OC(C)(C)C)CC2)nn1,/,65.6,54.5,.,.,/,.,/
Cc1cc(C)n(-c2nc3sc4c(c3c(=O)[nH]2)CCCC4)n1,.,/,/,/,/,/,/,/
CCC1Oc2ccccc2N(CC(=O)NCCC2=CCCCC2)C1=O (stereo not drawn),.,59.6,.,.,.,/,.,/
COc1cc(C(C[N+](=O)[O-])c2c(-c3ccccc3)cc3ccccn23)cc(OC)c1OC (stereo not drawn),.,55.2,.,.,.,/,.,/
C/C(=N\Nc1nc2ccccc2[nH]1)c1ccc([N+](=O)[O-])cc1,.,55.3,.,.,.,.,.,/
Cc1cccc(C)c1NC(=O)CN1C(=O)S/C(=C\c2cccn2C)C1=O,.,80.1,.,.,.,.,.,/
O=C1N[C@@H](Cc2ccccc2)C(=O)N2[C@H]3Nc4ccccc4[C@@]3([C@]34C[C@H]5C(=O)N[C@@H](Cc6ccccc6)C(=O)N5[C@H]3Nc3ccccc34)C[C@@H]12,/,53,/,/,/,/,.,/
CO[C@H]1CN(C)C(=O)c2ccc(NC(=O)C3CCCC3)cc2OC[C@@H](C)N(C)C[C@H]1C,/,/,/,/,/,.,/,/
C[C@H](CO)N1C[C@H](C)[C@@H](CN(C)C(=O)Nc2ccc(C(F)(F)F)cc2)Oc2ccc(NC(=O)Nc3ccc(C(F)(F)F)cc3)cc2CC1=O,/,/,/,/,/,.,/,/
CCN(CC)c1ccc(N2C(=O)/C(=C/c3cccs3)SC2=S)cc1,.,52.2,.,.,.,/,.,/
O=C(NCc1ccccn1)c1coc(=O)c(Br)c1,.,.,.,.,.,.,/,/
C=CCn1c(SCC(C)=O)nc2scc(-c3ccco3)c2c1=O,.,.,.,.,.,.,/,/
CN(C)C(=O)C[C@@H]1C[C@@H]2c3cc(NC(=O)c4ccc5c(c4)OCO5)ccc3O[C@@H]2[C@@H](CO)O1,/,/,/,/,/,.,/,/
